# Measurements published in the supplement of paper PMC6992640.
# ± gives the standard deviation of the averaged measurements.
# Tested on: HCI13 (cells of an ER-positive luminal breast cancer xenograft)
# Assay: cell viability (% of vehicle); higher = less cytotoxic
# Details: 10 µM; 72 h
# 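Also: PDX cells carrying CMV promoter-driven luciferase, viability read as total photon flux per second by IVIS imaging following D-luciferin, vehicle control 0.1% DMSO.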
row,SMILES,cell viability
1,Cl.OC(c1cc(C(F)(F)F)nc2c(C(F)(F)F)cccc12)C1CCCCN1 (stereo unspecified) [Mefloquine hydrochloride],44.6 ± 6.4
2,O=C(NC1CCN(CCCCC2(C(=O)NCC(F)(F)F)c3ccccc3-c3ccccc32)CC1)c1ccccc1-c1ccc(C(F)(F)F)cc1 [Lomitapide],33.8 ± 3.2
3,CCCCCCCCOc1ccccc1C(=O)Nc1ccc(C(=O)OCC[N+](C)(CC)CC)cc1.[Br-] [Otilonium Bromide],42.9 ± 2.6
4,COc1cc(Nc2c(C#N)cnc3cc(OCCCN4CCN(C)CC4)c(OC)cc23)c(Cl)cc1Cl [Bosutinib (SKI-606)],71.4 ± 48
5,CNC(=O)c1cc(Oc2ccc(NC(=O)Nc3ccc(Cl)c(C(F)(F)F)c3)c(F)c2)ccn1 [Regorafenib],83.1 ± 5.7
6,COC1=C(OC)C(=O)C(CCCCCCCCCCO)=C(C)C1=O [Idebenone],92.2 ± 61
7,Nc1ncn(C2OC(CO)C(O)C2O)c(=O)n1 (stereo unspecified) [5-Azacytidine],53.1 ± 9.2
8,CC(C)Nc1cc(-c2c[nH]c(C(=O)NC(CO)c3cccc(Cl)c3)c2)c(Cl)cn1 (stereo unspecified),43.5 ± 2.5
9,COc1cc(Nc2ncc(F)c(Nc3ccc4c(n3)N(COP(=O)(O)O)C(=O)C(C)(C)O4)n2)cc(OC)c1OC [Fostamatinib (R788)],74.5 ± 1
10,CNCCCC12CCC(c3ccccc31)c1ccccc12.Cl [Maprotiline HCl],107.1 ± 0.46
11,COc1cc(C(=O)O)ccc1NC(=O)C1NC(CC(C)(C)C)C(C#N)(c2ccc(Cl)cc2F)C1c1cccc(Cl)c1F (stereo unspecified),60.9 ± 7.6
12,CC(NCCCc1cccc(C(F)(F)F)c1)c1cccc2ccccc12 (stereo unspecified) [Cinacalcet],43.4 ± 3
13,Cl.Clc1ccccc1CN1CCc2sccc2C1 [Ticlopidine HCl],108 ± 34

# Tested on: HCI16 (cells of a triple-negative basal-like breast cancer xenograft)
# Assay: as above
# Details: 10 µM; 72 h
row,SMILES,cell viability
1,Cc1ccc(-n2[nH]c(C)c(NN=C3C=CC=C(c4cccc(C(=O)O)c4)C3=O)c2=O)cc1C [Eltrombopag],125
2,Oc1c(Cl)cc(Cl)c2cccnc12 [Chloroxine],130
3,CCN(CC)CCCC(C)Nc1ccnc2cc(Cl)ccc12.O=P(O)(O)O.O=P(O)(O)O (stereo unspecified) [Chloroquine diphosphate],102
4,COC(=O)NC(C(=O)NC(Cc1ccccc1)C(O)CN(Cc1ccc(-c2ccccn2)cc1)NC(=O)C(NC(=O)OC)C(C)(C)C)C(C)(C)C (stereo unspecified) [Atazanavir],151
5,COc1cc2nccc(Oc3ccc(NC(=O)C4(C(=O)Nc5ccc(F)cc5)CC4)cc3)c2cc1OC.O=C(O)CC(O)C(=O)O [Cabozantinib malate (XL184)],63.4
6,O=C(C=Cn1cnc(-c2cc(C(F)(F)F)cc(C(F)(F)F)c2)n1)NNc1cnccn1,73.2
7,Nc1ccn(C2OC(CO)C(O)C2O)c(=O)n1 (stereo unspecified) [Cytarabine],83.3
8,CO[C@H]1/C=C/O[C@@]2(C)Oc3c(C)c(O)c4c(O)c(c(/C=N/N5CCN(C6CCCC6)CC5)c(O)c4c3C2=O)NC(=O)/C(C)=C\C=C\[C@H](C)[C@H](O)[C@@H](C)[C@@H](O)[C@@H](C)[C@H](OC(C)=O)[C@@H]1C [Rifapentine],122
9,CS(=O)(=O)O.Cc1c(O)cccc1C(=O)NC(CSc1ccccc1)C(O)CN1CC2CCCCC2CC1C(=O)NC(C)(C)C (stereo unspecified) [Nelfinavir Mesylate],53.7
10,CCN(CC)CCNC(=O)c1c(C)[nH]c(C=C2C(=O)Nc3ccc(F)cc32)c1C.O=C(O)CC(O)C(=O)O [Sunitinib malate],128
11,N.N.O=C([O-])C1(C(=O)[O-])CCC1.[Pt+2] [Carboplatin],51
12,CC(NCCCc1cccc(C(F)(F)F)c1)c1cccc2ccccc12.Cl (stereo unspecified) [Cinacalcet HCl],43.6
13,COC(=O)c1ccc2c(c1)NC(=O)C2=C(Nc1ccc(N(C)C(=O)CN2CCN(C)CC2)cc1)c1ccccc1 [Nintedanib (BIBF 1120)],85.5
14,COc1cc(C(=O)NS(=O)(=O)c2ccccc2C)ccc1Cc1cn(C)c2ccc(NC(=O)OC3CCCC3)cc12 [Zafirlukast],106
15,CCC(=C(c1ccccc1)c1ccc(OCCN(C)C)cc1)c1ccccc1.O=C(O)CC(O)(CC(=O)O)C(=O)O [Tamoxifen Citrate],59.7
16,CCCCc1oc2ccc(NS(C)(=O)=O)cc2c1C(=O)c1ccc(OCCCN(CCCC)CCCC)cc1.Cl [Dronedarone HCl],46.6
17,CC(C)CC(NC(=O)CNC(=O)c1cc(Cl)ccc1Cl)B(O)O (stereo unspecified),84.6
18,COC(=O)C1=C(C)NC(C)=C(C(=O)OCCN(C)Cc2ccccc2)C1c1cccc([N+](=O)[O-])c1.Cl (stereo unspecified) [Nicardipine HCl],126
19,CCOc1cc2ncc(C#N)c(Nc3ccc(F)c(Cl)c3)c2cc1NC(=O)C=CCN(C)C [Pelitinib (EKB-569)],37.9

row,SMILES,cell viability
1,CCOC(=O)c1c(CSc2ccccc2)n(C)c2cc(Br)c(O)c(CN(C)C)c12.Cl [Arbidol HCl],92.3
2,CN(C)CCOc1ccc(C(=C(CCCl)c2ccccc2)c2ccccc2)cc1.O=C(O)CC(O)(CC(=O)O)C(=O)O [Toremifene Citrate],73.2
3,CN(C)c1ccc(O)c2c1CC1CC3C(N(C)C)C(=O)C(C(N)=O)=C(O)C3(O)C(=O)C1=C2O.Cl (stereo unspecified) [Minocycline HCl],96.5
4,CC(Oc1cc(-c2cnn(C3CCNCC3)c2)cnc1N)c1c(Cl)ccc(F)c1Cl [(R)-Crizotinib],41.9
5,CC(C)(C)NC(=O)C1CC2CCCCC2CN1CC(O)C(Cc1ccccc1)NC(=O)C(CC(N)=O)NC(=O)c1ccc2ccccc2n1.CS(=O)(=O)O (stereo unspecified) [Saquinavir mesylate],63.8
6,O=C1C=CC=CC1=C1NC(=C2C=CC=CC2=O)N(c2ccc(C(=O)O)cc2)N1 [Deferasirox],101
7,Cl.OC(c1cc(C(F)(F)F)nc2c(C(F)(F)F)cccc12)C1CCCCN1 (stereo unspecified) [Mefloquine hydrochloride],30
8,O=C(NC1CCN(CCCCC2(C(=O)NCC(F)(F)F)c3ccccc3-c3ccccc32)CC1)c1ccccc1-c1ccc(C(F)(F)F)cc1 [Lomitapide],47.3
9,CCCCCCCCOc1ccccc1C(=O)Nc1ccc(C(=O)OCC[N+](C)(CC)CC)cc1.[Br-] [Otilonium Bromide],81.7
10,COc1cc(Nc2c(C#N)cnc3cc(OCCCN4CCN(C)CC4)c(OC)cc23)c(Cl)cc1Cl [Bosutinib (SKI-606)],55.8
11,CNC(=O)c1cc(Oc2ccc(NC(=O)Nc3ccc(Cl)c(C(F)(F)F)c3)c(F)c2)ccn1 [Regorafenib],39.7
12,COC1=C(OC)C(=O)C(CCCCCCCCCCO)=C(C)C1=O [Idebenone],104
13,Nc1ncn(C2OC(CO)C(O)C2O)c(=O)n1 (stereo unspecified) [5-Azacytidine],103
14,CC(C)Nc1cc(-c2c[nH]c(C(=O)NC(CO)c3cccc(Cl)c3)c2)c(Cl)cn1 (stereo unspecified),106
15,COc1cc(Nc2ncc(F)c(Nc3ccc4c(n3)N(COP(=O)(O)O)C(=O)C(C)(C)O4)n2)cc(OC)c1OC [Fostamatinib (R788)],65
16,CNCCCC12CCC(c3ccccc31)c1ccccc12.Cl [Maprotiline HCl],80.2
17,COc1cc(C(=O)O)ccc1NC(=O)C1NC(CC(C)(C)C)C(C#N)(c2ccc(Cl)cc2F)C1c1cccc(Cl)c1F (stereo unspecified),97.1
18,CC(NCCCc1cccc(C(F)(F)F)c1)c1cccc2ccccc12 (stereo unspecified) [Cinacalcet],33.5
19,Cl.Clc1ccccc1CN1CCc2sccc2C1 [Ticlopidine HCl],97.2
